High-throughput results (PubChem)
An excerpt weighted towards active compounds, which were near 19% of everything screened.
HepG2 tox – qHTS for Inhibitors of TGF-b: Cytotox Counterscreen; 410,000 compounds, 0.76% hits; HepG2 CAGA-GFP viability, ATP luminescence, 18 h; Potency, µM (titrated, usually from 46.1 µM), for inactives: top-dose activity change, negative = cytotoxicity, hits mostly cytotoxic; further: potency means the concentration at half of the fitted maximal effect
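HepG2 CAGA-GFP cells (1000/well, DMEM with 1% FBS) received compound, then TGF-beta at 500 pg/mL final, and were incubated 18 hours at 37 degrees C. Viability was read by CellTiter-Glo luminescence. Media-only wells were set as complete cell-killing and DMSO as no toxicity.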
TGFb SMAD3 inh – qHTS for Inhibitors of TGF-b; 410,000 compounds, 1.2% hits; Potency, µM (series often up to 46.1 µM), for the others: top-dose activity, negative = inhibition, usual class: inhibitors; HepG2 CAGA-GFP TGF-b/SMAD3 reporter, GFP fluorescence, 18 h; TGF-beta stimulated, 500 pg/mL final; further: potency means the concentration at half of the fitted maximal effect; on the % scale 0 is the no-effect control and ±100 the full control effect; nearly all actives have a fitted effect of over 65% in size
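Using HEPG2 CAGA-GFP reporter cells at 1000 cells/well, we pinned test compounds, stimulated with recombinant TGF-beta (500 pg/mL final) and measured total well GFP after 18 h.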
IL-1B inflam inh – qHTS for Inhibitors of Inflammasome Signaling: IL-1-beta AlphaLISA Primary Screen; THP-1 LPS/ATP IL-1B secretion, AlphaLISA, 16 h; hits give low values; activity change, % at 57.5 µM; 360,000 compounds, 4.7% hits; AID 743279, 2014; in the data active means activity change below about -50%; inconclusive means mostly about -30% to -49%; further: on the % scale 0 is the no-effect control and ±100 the full control effect
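Secreted IL-1B measured by AlphaLISA bead assay after 16 h compound exposure of THP-1 cells; compounds (final up to 57.5 uM) added 1 h before LPS (250 ng/mL) and ATP (1.25 mM) stimulation; lower signal means less secretion.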
TDP1 cell CPT – qHTS for Inhibitors of human tyrosyl-DNA phosphodiesterase 1 (TDP1): qHTS in cells in presence of CPT | chicken DT40 Tdp1-/-;hTDP1 cells + 20 nM CPT, ATP luminescence, 48 h | Potency, µM (series often up to 46.2 µM), inactives show at the top dose activity change, negative = growth inhibition, actives largely listed as inhibitors | 420,000 compounds, 12% hits; further: potency means the concentration at half of the fitted maximal effect; on the % scale 0 is the no-effect control and ±100 the full control effect; nearly all actives have a fitted effect of over 55% in size
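Chicken DT40 Tdp1-/- cells stably complemented with human TDP1 were seeded at 400 cells/well in medium containing 20 nM camptothecin, exposed to pin-transferred compounds, and grown at 37 °C for at least 48 hr. Viability was read as ATP luminescence.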
TDP1 cell noCPT – qHTS for Inhibitors of human tyrosyl-DNA phosphodiesterase 1 (TDP1): qHTS in cells in absence of CPT; DT40 Tdp1-/- hTDP1 cells, no CPT, ATP luminescence, 48 h; Potency, µM (top dose mostly 46.2 µM), for inactives: at the highest dose activity change, negative = growth inhibition, hits mostly inhibitors; 420,000 compounds, 15% hits; AID 686978, 2013; further: potency means the concentration at half of the fitted maximal effect; on the % scale 0 is the no-effect control and ±100 the full control effect; nearly all actives have a fitted effect of over 55% in size
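DT40 Tdp1-/-;hTDP1 cells, no CPT (DMSO vehicle only), 400 cells/well; compounds pin-transferred; ≥48 hr, 37 °C; CellTiter-Glo 30 min RT dark, luminescence read.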
TDP1 inh – qHTS Assay for Inhibitors of Tyrosyl-DNA Phosphodiesterase (TDP1); recombinant TDP1, AlphaScreen DNA substrate cleavage; Potency, µM (series often up to 130 µM), for the others: top-dose activity change, negative = inhibition, usual class: inhibitors; 350,000 compounds, 0.28% hits; AID 485290, 2010; further: potency means the concentration at half of the fitted maximal effect; on the % scale 0 is the no-effect control and ±100 the full control effect; nearly all actives have a fitted effect of over 40% in size
Target sequence (Q9NUW8 whole entry, looked up): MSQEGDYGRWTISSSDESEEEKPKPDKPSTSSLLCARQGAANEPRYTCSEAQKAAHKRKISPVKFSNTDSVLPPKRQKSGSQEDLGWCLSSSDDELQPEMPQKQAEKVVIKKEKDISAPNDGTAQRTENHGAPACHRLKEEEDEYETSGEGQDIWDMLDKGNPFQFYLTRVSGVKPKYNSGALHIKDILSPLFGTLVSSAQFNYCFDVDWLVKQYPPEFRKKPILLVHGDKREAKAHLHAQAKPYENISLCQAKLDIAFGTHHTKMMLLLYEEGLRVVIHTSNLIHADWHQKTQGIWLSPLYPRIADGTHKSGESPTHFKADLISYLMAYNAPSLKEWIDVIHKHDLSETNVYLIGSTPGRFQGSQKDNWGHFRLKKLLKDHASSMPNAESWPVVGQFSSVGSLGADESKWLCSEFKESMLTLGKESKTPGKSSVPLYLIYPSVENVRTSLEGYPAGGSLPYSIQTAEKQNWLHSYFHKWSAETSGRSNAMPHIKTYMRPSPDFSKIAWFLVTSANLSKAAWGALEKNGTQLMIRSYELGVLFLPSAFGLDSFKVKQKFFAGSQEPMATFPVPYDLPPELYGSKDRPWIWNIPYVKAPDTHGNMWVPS
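Signal: AlphaScreen proximity between streptavidin donor and anti-FITC acceptor beads on intact substrate. Reaction: Tdp1 1 nM, substrate 15 nM final, 5 min RT after 15 min compound preincubation.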
* marks the source's active call; other numbers are inactive results; ? = inconclusive; · = no result shown; [ ] = another dose, or the depositor's remark. Unless noted, the call rests on the fitted dose curve; in most records, active means well fitted curve in the direction sought with a large enough effect; inconclusive means small, poorly fitted or top-dose-only effect, or another doubt; inactive means no such curve, though single readings can be large; an effect the other way counts as inactive or inconclusive.

SMILES | HepG2 tox | TGFb SMAD3 inh | IL-1B inflam inh | TDP1 cell CPT | TDP1 cell noCPT | TDP1 inh
Cc1ccc(C)n1N1C(=O)/C(=C\c2ccc(Cl)cc2)SC1=S | -30.7% | -19.3% | -90.5* | ? | ? | 10.3%
O=C(c1ccco1)N1CCN(c2ncnc3sc4c(c23)CCC4)CC1 | -61.0% | -13.2% | 0.0 | ? | 20µM* | ·
OC[C@@H]1CN(Cc2ccc(-c3ccccc3)cc2)C[C@H](n2cnc3c(NC4CC4)ncnc32)O1 | -25.6% | -5.3% | 8.7 | ? | ? | ·
COc1ccc(NC(=O)Cn2ccn(Cc3ccccc3)c(=O)c2=O)cc1Cl | -8.8% | -1.1% | · | -18.5% | 30.8% | -3.9%
CCN(CC)S(=O)(=O)c1cccc(-c2nnc(SC(C)C(=O)NCCC3=CCCCC3)o2)c1 (configuration not stated) | -6.3% | -14.8% | -23.6 | ? | 25.9µM* | 1.0%
COc1ccc(OC)c(-c2csc(NC(=O)CN3C(=O)C4CCCCC4C3=O)n2)c1 (configuration not stated) | -40.0% | -4.2% | -56.1* | -25.3% | -15.5% | 1.7%
COc1ccc(-n2nnnc2SCC(=O)N2CCOCC2)cc1 | 0.562µM* | -1.6% | -5.4 | -18.7% | -18.7% | 2.2%
CN(Cc1ccno1)Cc1cn(C)nc1-c1ccc(Oc2ccccc2)cc1 | -28.0% | 6.7% | 26.4 | ? | ? | 0.0%
Cc1cc(O)cc2c1O[C@](C)(CCC(=O)O)CC2 | · | · | · | -3.2% | -2.4% | ·
CC(=O)c1ccc(F)c(-c2cc(C)cc3c2OC(CNC(=O)c2cccnc2)C3)c1 (configuration not stated) | · | · | · | 21.4%[9.04 µM] | ? | ·
Cc1nc2cc(NCc3cc([N+](=O)[O-])ccc3O)ccc2n1Cc1ccccc1 | -2.0% | 1.6% | 16.5 | -29.0% | ? | 7.0%
CCOc1ccc(NC(=O)C(C)n2c(=O)cc(-c3ccccc3)c3c(C)nn(C)c32)cc1 (configuration not stated) | -2.3% | -13.0% | · | -5.0% | -7.0% | -1.9%
Cc1ccc(S(=O)(=O)Nc2cccc3c2O[C@@H](CN(C)C(=O)Nc2ccc4c(c2)OCO4)[C@H](C)CN([C@@H](C)CO)C3=O)cc1 | -6.6% | -14.5% | -0.8 | ? | ? | 3.9%
Cc1ccc(S(=O)(=O)N2C[C@H]3N(C(=O)OC(C)C)N(C(=O)OC(C)C)C[C@H](OC(=O)NCC4CCCCC4)[C@@]3(O)C2)cc1 | -38.7% | ? | -17.0 | 20.6µM* | 25.9µM* | ·
Cc1oc2c(cc(NS(=O)(=O)c3ccc(Br)cc3)c3ccccc32)c1C(=O)OCc1ccccc1 | -18.3% | 13.7% | · | ? | ? | ·
Cc1cccc(C(=O)N2CCC(=O)N([C@H](COCc3cccc(Cl)c3)Cc3ccccc3)CC2)c1 | · | · | -11.0 | 23.1µM* | 18.4µM* | 8.2%
Cc1ccc(CCNC(=O)C2CCCN(c3ncnc4c3nc3n4CCCCC3)C2)cc1 (configuration not stated) | 4.1% | 12.5% | 15.9 | ? | -19.3% | 6.2%
O=C1c2cccc3cccc(c23)N1Cc1cccc(F)c1 | -2.0% | 6.2% | -14.9 | 4.0% | -29.7% | 79.4µM*
O=C(c1cnc(N2CCOCC2)c2ccccc12)N1CCN(c2ccccc2F)CC1 | -35.4% | ? | · | ? | ? | 6.6%
COc1ccccc1/C=N/Nc1cc(C)nc2ccc(C)cc12 | -11.3% | 3.4% | -22.0 | ? | -25.1% | ·
COc1ccc(CN2CCN(C(=O)Cn3ncn4cccc4c3=O)CC2)c(OC)c1OC | -35.7% | -15.8% | 3.5 | -25.8% | -6.2% | ·
CNC(=O)c1c(NC(=O)C2=COCCO2)sc(C)c1C | -12.2% | -16.7% | -13.3 | 1.8% | -7.7% | ·
Cc1ccc(S(=O)(=O)Nc2cccc3c2O[C@H](CN(C)C(=O)Nc2ccc(C(F)(F)F)cc2)[C@@H](C)CN([C@H](C)CO)C3=O)cc1 | -7.0% | ? | -10.6 | 16.4µM* | ? | 2.4%
Cc1ccc(Cn2c(CCNC(=O)c3cccc(C)c3)nc3ccccc32)cc1 | -13.5% | ? | · | 18.4µM* | ? | 7.6%
CCOc1ccc(-c2cccc(NS(=O)(=O)c3c(C)cc(C)cc3C)c2)nn1 | -36.7% | 20µM* | · | ? | 23.1µM* | 3.0%
SMILES | HepG2 tox | TGFb SMAD3 inh | IL-1B inflam inh | TDP1 cell CPT | TDP1 cell noCPT | TDP1 inh
Clc1ccc2nc(-c3cccc(Br)c3)c(Cc3ccccc3)n2c1 | -8.6% | ? | 67.1 | -21.0% | ? | ·
CCOc1ncccc1C(=O)OCC(=O)NCCCc1ccccc1 | -11.0% | 7.8% | 9.1 | 0.9% | ? | 0.9%
O=C1CCC[C@@H]2C=C[C@H](c3ccc(Br)cc3)[C@H]3CCN1[C@@H]32 | · | · | -4.3 | ? | 18.4µM* | ·
COc1ccc(N2CC(O)=C(c3nc(-c4ccc(F)cc4)cs3)C2=N)cc1OC | 39.5% | 0.0% | -1.2 | ? | 18.4µM* | 2.6%
Cc1nnc2n1N=C(c1ccc(F)cc1F)CS2 | -7.8% | 8.5% | 3.6 | -5.0% | -6.6% | -1.7%[56.1 µM]
COc1ccc(CNC(=O)CN(c2ccc(C(C)=O)cc2)S(=O)(=O)c2ccc(C)cc2)cc1OC | -1.6% | 14.5% | 2.7 | 11.5% | -4.9% | -0.3%
COc1ccc(O)c(-c2cc(-c3cccc(Br)c3)n[nH]2)c1 | -129.4% | ? | -6.0 | ? | 16.4µM* | 10.1%
COCCNC(=O)c1ccc2c(=O)n(Cc3ccco3)c(SCC(=O)NC3CCCCC3)nc2c1 | -7.3% | -11.6% | -15.1 | -15.3% | 0.8% | 6.7%
COc1ccc(C)cc1-n1nnnc1SCc1cc(=O)n2cc(C)ccc2n1 | -10.3% | -4.2% | -28.2 | 8.2µM* | 7.31µM* | 5.1%
Cc1cccc(NC(=O)C(NS(=O)(=O)c2ccc3c(c2)oc(=O)n3C)C(C)C)c1 (configuration not stated) | -0.6% | -23.4% | · | -17.8% | -0.8% | 5.8%
CCCCCC(C)NC(=S)NC(=O)c1cc(S(=O)(=O)N2CCOCC2)ccc1C (configuration not stated) | 16.4% | 11.2µM* | -1.1 | ? | ? | -2.7%
